Experimental data from PubChem BioAssay AID1159580 (chemical genetic matrix, 2015).
“And” between values parts separate entries of the source, which are not always exact repeats. Equal entries are not always repeated. Out of some 5,500 compounds screened, about 2,000 (36%) were called active. Roughly 18% stayed inconclusive and do not appear here. Cut-off read from the data, not from the text of the source: active = normalized growth mostly below about 0.91 (no sharp cut-off); inconclusive = no clear call, values can overlap the other calls; inactive = mostly above about 0.92. The list shows a part of the results.

Test: chemical genetic growth profiling, strain panel (AID 1159580);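 note: tested at 20 µM; growth read once vehicle control cultures reached saturation at 30 °C; 1 = growth at the plate median or of vehicle wells; lower values mean less growth of the strain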
Settings: S. cerevisiae deletion strains, growth OD

Measured: normalized growth

CCCc1cc(=O)[nH]c(=S)[nH]1
inactive: locus YAL013W, strain DEP1, stronger effect = lower value 1.02 | locus YAL021C, strain ccr4, stronger effect = lower value 1.02 | locus YAL026C, strain drs2, stronger effect = lower value 1.03 | locus YAL030W, strain snc1, stronger effect = lower value 1.02 | locus YBL061C, strain skt5, stronger effect = lower value 1.03 | locus YBR009C, strain hhf1, stronger effect = lower value 1.02 | locus YBR021W, strain FUR4, stronger effect = lower value 0.987 | locus YBR023C, strain chs3, stronger effect = lower value 1.02 | locus YBR171W, strain sec66, stronger effect = lower value 1.04 | locus YBR229C, strain ROT2, stronger effect = lower value 1 | locus YBR231C, strain swc5, stronger effect = lower value 1 | locus YBR279W, strain paf1, stronger effect = lower value 0.988 | locus YCL011C, strain gbp2, stronger effect = lower value 1.01 | locus YCL016C, strain dcc1, stronger effect = lower value 1.01 | locus YCL029C, strain bik1, stronger effect = lower value 0.994 | locus YCL069W, strain vba3, stronger effect = lower value 1.02 | locus YCR088W, strain abp1, stronger effect = lower value 1.01 | locus YDL005C, strain med2, stronger effect = lower value 1.03 | locus YDL035C, strain GPR1, stronger effect = lower value 1.01 | locus YDL040C, strain nat1, stronger effect = lower value 1.01 | locus YDL074C, strain BRE1, stronger effect = lower value 1.03 | locus YDL101C, strain DUN1, stronger effect = lower value 1.01 | locus YDL134C, strain PPH21, stronger effect = lower value 1.01 | locus YDL185W, strain tfp1, stronger effect = lower value 1.02 | locus YDL192W, strain arf1, stronger effect = lower value 1 | locus YDR001C, strain nth1, stronger effect = lower value 1.01 | locus YDR069C, strain doa4, stronger effect = lower value 1.01 | locus YDR101C, strain arx1, stronger effect = lower value 0.985 | locus YDR137W, strain rgp1, stronger effect = lower value 1.02 | locus YDR150W, strain NUM1, stronger effect = lower value 1.01 | locus YDR159W, strain sac3, stronger effect = lower value 0.995 | locus YDR162C, strain NBP2, stronger effect = lower value 1.02 | locus YDR195W, strain ref2 0.999 | locus YDR297W, strain sur2, stronger effect = lower value 1.01 | locus YDR318W, strain mcm21, stronger effect = lower value 0.985 | locus YDR334W, strain swr1, stronger effect = lower value 1.03 | locus YDR335W, strain msn5, stronger effect = lower value 1.01 | locus YDR388W, stronger effect = lower value 0.989 | locus YDR392W, strain spt3, stronger effect = lower value 0.997 | locus YDR502C, strain sam2, stronger effect = lower value 0.989 | locus YEL003W, strain gim4, stronger effect = lower value 1.01 | locus YEL037C, strain rad23, stronger effect = lower value 1.03 | locus YEL061C, strain CIN8 (second series), stronger effect = lower value 1.03 | locus YEL061C, strain CIN8, stronger effect = lower value 1.01 | locus YER015W, strain faa2, stronger effect = lower value 1.01 | locus YER016W, strain bim1, stronger effect = lower value 1 | locus YER110C, stronger effect = lower value 0.991 | locus YER111C, strain swi4, stronger effect = lower value 1 | locus YER155C, strain BEM2 (second series), stronger effect = lower value 1.04 | locus YER155C, strain BEM2, stronger effect = lower value 1.01 | locus YER167W, strain BCK2, stronger effect = lower value 1.01 | locus YFR010W, strain ubp6, stronger effect = lower value 1.02 | locus YGL078C, strain dbp3, stronger effect = lower value 0.996 | locus YGL086W, strain mad1, stronger effect = lower value 0.987 | locus YGL167C, strain pmr1, stronger effect = lower value 1.02 | locus YGL173C, strain kem1, stronger effect = lower value 1.04 | locus YGL227W, strain vid30, stronger effect = lower value 1.03 | locus YGL240W, strain doc1, stronger effect = lower value 1 | locus YGL248W, strain PDE1, stronger effect = lower value 1.01 | locus YGL253W, strain hxk2, stronger effect = lower value 0.995 | locus YGR078C, strain PAC10, stronger effect = lower value 1 | locus YGR135W, strain pre9, stronger effect = lower value 0.994 | locus YGR229C, strain SMI1, stronger effect = lower value 1.02 | locus YGR252W, strain gcn5, stronger effect = lower value 0.901 | locus YHR013C, strain ard1, stronger effect = lower value 1.09 | locus YHR027C, strain rpn1, stronger effect = lower value 1.01 | locus YHR030C, strain SLT2, stronger effect = lower value 1.02 | locus YHR079C, strain IRE1 (second series), stronger effect = lower value 0.983 | locus YHR079C, strain IRE1, stronger effect = lower value 1.03 | locus YHR094C, strain hxt1, stronger effect = lower value 0.993 | locus YHR129C, strain ARP1, stronger effect = lower value 1.02 | locus YHR142W, strain chs7, stronger effect = lower value 1.05 | locus YHR200W, strain rpn10, stronger effect = lower value 1.01 | locus YIL066C, strain RNR3, stronger effect = lower value 1 | locus YIL073C, strain SPO22, stronger effect = lower value 0.955 | locus YIL125W, strain kgd1, stronger effect = lower value 1 | locus YIR030C, strain dcg1, stronger effect = lower value 0.998 | locus YJL092W, strain hpr5, stronger effect = lower value 1.02 | locus YJL095W, strain BCK1 (second series), stronger effect = lower value 1.02 | locus YJL095W, strain BCK1, stronger effect = lower value 1.01 and 0.999 | locus YJL115W, strain asf1, stronger effect = lower value 1.02 | locus YJL129C, strain trk1, stronger effect = lower value 1.01 | locus YJL134W, strain LCB3, stronger effect = lower value 1.01 | locus YJL154C, strain vps35, stronger effect = lower value 1 | locus YJL164C, strain tpk1, stronger effect = lower value 1.02 | locus YJL166W, strain qcr8, stronger effect = lower value 1.04 | locus YJL168C, strain set2, stronger effect = lower value 0.989 | locus YJL187C, strain SWE1 (second series), stronger effect = lower value 1.01 | locus YJR043C, strain POL32, stronger effect = lower value 1 | locus YJR066W, strain TOR1, stronger effect = lower value 0.971
